Reference: PubChem BioAssay AID1214 (Sanford-Burnham Center for Chemical Genomics, 2008)
Screen size: about 190,000 compounds; about 10 (0.005%) were called active.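 How the source made its calls: active means activation factor of 2 or more at 20 µM, relative to plate controls; inactive means the rest.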 Only a sample is shown.

Target: Mannose-6-phosphate isomerase (Homo sapiens) (UniProt P34949)
Assay: activators of human PMI, primary screen, biochemical, fluorescence intensity, near-Km mannose 6-phosphate (AID 1214)
Settings: purified human PMI, coupled resazurin fluorescence, 20 min; at 20 µM; stronger effect = higher value; 1 = vehicle control, 0 substrate-free wells

Chain of Mannose-6-phosphate isomerase (Homo sapiens) (P34949 whole entry, looked up): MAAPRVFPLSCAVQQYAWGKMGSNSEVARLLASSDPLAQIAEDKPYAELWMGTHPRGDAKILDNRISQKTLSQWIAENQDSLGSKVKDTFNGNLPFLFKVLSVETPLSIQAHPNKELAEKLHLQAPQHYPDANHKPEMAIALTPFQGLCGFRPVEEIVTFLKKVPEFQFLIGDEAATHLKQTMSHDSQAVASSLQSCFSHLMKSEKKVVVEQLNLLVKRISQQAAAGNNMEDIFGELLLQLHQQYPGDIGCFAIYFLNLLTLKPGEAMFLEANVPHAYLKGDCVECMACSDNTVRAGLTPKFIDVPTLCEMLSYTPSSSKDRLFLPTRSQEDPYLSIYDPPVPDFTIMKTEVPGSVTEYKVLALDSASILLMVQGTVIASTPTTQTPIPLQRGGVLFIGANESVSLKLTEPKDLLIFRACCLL

Activation factor, inactive:
CCOC(=O)c1c(C)[nH]c(C2=NNC(=NC(C)COC)SC2)c1C (stereo not given) 1.3
Cc1cc(-c2n[nH]c(=S)n2-c2ccc(C)c(C)c2)no1 1
CCC(=O)Nc1c(C)n[nH]c1C 0.9
Cc1ccc(OCc2n[nH]c(=S)n2-c2ccc(C)cc2)cc1 0.8
CNc1nc(Nc2ccc(C)c(Cl)c2)nc(N)c1[N+](=O)[O-] 0.9
O=C(NCCCNc1ccc([N+](=O)[O-])cc1Cl)c1ccccc1F 1.1
COc1ccc(/C=C(\NC(=O)c2ccc(OCC(C)C)cc2)C(=O)OCc2ccco2)cc1 0.9
O=C1CCC/C(=N\NC(=O)NC2CCCCC2)C1 0.8
O=C(CSc1ccccc1)Nc1nnc(/C=C/c2ccccc2)s1 0.9
COC(=O)CNC(=O)c1ccc(OC2CCN(C(=O)C3CC3)CC2)cc1 0.9
COc1cc(/C=C/C(=O)N2c3ccccc3Sc3ccc(C(F)(F)F)cc32)cc(OC)c1OC 0.9
O=C1/C(=C\c2ccccc2Cl)SC(=S)N1CCC(=O)N1CCCc2ccccc21 0.9
CNC(=O)NC(=O)CSc1nnc(-c2ccc(F)cc2)n1CC1CCCO1 (stereo not given) 1
Nc1cc(C(F)(F)F)ccc1N1CCOCC1 1
COc1cc(C2C(N3C(=O)c4ccccc4C3=O)C(=O)N2c2ccc(C)c(C)c2)cc(OC)c1OC (stereo not given) 0.9
OCC(CO)(CO)NCc1ccc(-c2ccccc2)cc1 1
COc1ccc(Cl)cc1-n1c(C)cc(C(=O)OCC(=O)N2CC(=O)Nc3ccccc32)c1C 0.9
COc1cc(/C=N/NC(=O)CCc2n[nH]c(=O)[nH]c2=O)ccc1O 0.9
COc1cccc(CN(C)CC(=O)Nc2ccccc2C(=O)Nc2ccccc2)c1 0.9
COc1ccccc1CNC(=O)COc1ccc(C)nc1[N+](=O)[O-] 1.1
O=C(N/N=C/c1ccc([N+](=O)[O-])o1)c1cn(-c2ccccc2)nc1-c1ccc(F)cc1 1.4
Cc1ccc(C)c(NC(=S)NNC(=S)Nc2ccc(C(C)C)cc2)c1 0.8
N=C1C(=O)OCC1c1ccccc1NC(=O)CN1CCCCC1 (stereo not given) 1.1
C=CCOc1c(Br)cc(/C=N\n2nnnc2N)cc1OC 1.1
O=C(Nc1cccnc1)c1cc2cc(Br)ccc2oc1=O 1
COCC(C)NC(=O)COc1nncc2ccccc12 (stereo not given) 1.2
C=CCN1C2CCCC1CC(NC(=S)Nc1cccc(OC)c1)C2 (stereo not given) 0.9
CCNC(=O)NNC(=O)C1CC(c2cccs2)=NO1 (stereo not given) 1
CCc1cccc(NC(=O)CCC(=O)O)c1 1
NC(=O)COC(=O)c1sc2cc(F)ccc2c1Cl 1.2
CCOC(=O)N1CCN(Cc2nc3ccc([N+](=O)[O-])cc3c(=O)n2-c2cccc(OC)c2)CC1 1
COc1ccccc1CNC(=O)C1Cc2ccccc2C(=O)O1 (stereo not given) 0.9
O=C(/C=C/c1ccccc1)Oc1coc(CSc2ncccn2)cc1=O 1
COc1ccc(Br)cc1CN(C)CC(=O)Nc1cc(Cl)cc(Cl)c1 0.8
Cc1ccc(/C([O-])=C(/C(=S)NCc2ccco2)[n+]2ccccc2)cc1[N+](=O)[O-] 1
CN(C)/C=C(/C(=O)c1ccc(F)cc1)S(=O)(=O)c1ccc(F)cc1 1.2
O=S(=O)(c1ccc2c(c1)OCCO2)N1CCc2ccccc21 0.9
N#C/C(C(=S)Nc1ccccc1)=C1/NN=C(N2CCOCC2)N1c1ccccc1 1
CCN(CC)S(=O)(=O)c1ccc(N2CCOCC2)c(NC(=O)C2COc3ccccc3O2)c1 (stereo not given) 1
COc1ccc(NC(=O)CN(Cc2ccccc2)S(C)(=O)=O)cc1OC 0.9
COc1ccccc1N(CC(=O)Nc1ccc(C(F)(F)F)cc1)S(C)(=O)=O 1
O=C(Cc1cccs1)N(CC1CCCO1)C1(C(=O)NC2CCCCC2)CCCCC1 (stereo not given) 1.1
O=C(OCC1O[C@@H](OC(=O)c2cc(O)c(O)c(O)c2)[C@@H](OC(=O)c2cc(O)c(O)c(O)c2)[C@@H](OC(=O)c2cc(O)c(O)c(O)c2)[C@@H]1OC(=O)c1cc(O)c(O)c(O)c1)c1cc(O)c(O)c(O)c1 (stereo not given in full) 0.4
CC[n+]1c(C)n(-c2ccccc2)c2ccc(NC(C)=O)cc21 0.5
Cc1c(C(=O)Nc2cccc(Cl)c2)cn2c(nc3ccccc32)c1C#N 1.1
O=C(NCC(=O)N(CC1CCCO1)C(C(=O)NC1CCCCC1)c1ccccc1)c1ccco1 (stereo not given) 1.1
CC(C)(C)C1CCC(=NNC(=O)c2cc(-c3ccccc3)n[nH]2)CC1 (stereo not given) 1
O=C(CSc1cccc[n+]1[O-])NCCCc1ccccc1 1
O=c1cc(CO)oc(C(Nc2cccc([N+](=O)[O-])c2)c2ccccn2)c1O (stereo not given) 1
O=S(=O)(ON(c1ccccc1)S(=O)(=O)c1ccccc1)c1ccccc1 1.1
COc1ccc(CCNC(=O)COC(=O)C2CCCCC2)cc1 0.9
NS(=O)(=O)c1ccc(NC(=S)NC(=O)c2cccnc2)cc1 1
CCCCN1C(=O)/C(=C/C=C2/C=Cc3ccccc3N2CC)SC1=S 0.7
CCOC(=O)c1ccccc1NC(=S)N1CCC(C(N)=O)CC1 1
O=C(CN1C(=O)/C(=C\c2ccccc2F)SC1=S)Nc1nc2ccccc2s1 0.8
COC(=O)C(=Nc1ccccc1)/C(C(=O)C(=O)N(C)c1ccccc1)=C(\O)c1ccc(Cl)cc1 1.2
COC(=O)C1=C(N)Oc2c(oc(CO)cc2=O)C1c1c(F)cccc1Cl (stereo not given) 1.1
O=C(CCC1CCCN(C(=O)Cc2ccc(F)cc2)C1)N1CCN(c2ccccn2)CC1 (stereo not given) 1
CCOC(=O)CCCNC(=O)COC(=O)/C=C/c1ccc2c(c1)OCO2 1.1
COc1ccc(CCNC(=O)c2ccc(CS(=O)(=O)c3ccc(Br)cc3)o2)cc1OC 1
CC(C)CCN1CCN(C/C=C/c2ccco2)CC1CCO (stereo not given) 0.8
CCOC(=O)c1ccc(NNC(C)=O)c([N+](=O)[O-])c1 0.9
CC(=O)c1ccc(NC(=S)N(Cc2ccccc2)C(C)C2CC2)cc1 (stereo not given) 0.8
O=C(CN1CCCC1)N1CCN(c2ccccc2)CC1 0.8
O=C(CC1C(=O)NCCN1Cc1ccc(-c2ccccc2)cc1)NCc1ccncc1 (stereo not given) 1
CCOc1ccc(-n2c(SCC(=O)NC3CCS(=O)(=O)C3)nnc2-c2cccnc2)cc1 (stereo not given) 1
O=C(Nc1ccc(N2CCOCC2)cc1)c1ccc2c(c1)OCO2 0.9
CCC1CCCCN1C(=O)CSc1nc(C)cc(C)n1 (stereo not given) 1
CCCOC(=O)c1ccc(N2C(=O)c3ccccc3C2=O)cc1 1
O=C(CSc1ccc([N+](=O)[O-])cn1)Nc1ccc(N2CCOCC2)c(Cl)c1 1
COc1ccc(-c2cc(C(=O)NCCCn3ccnc3)no2)cc1 1
Cc1cccc(C)c1NC(=S)N(Cc1cccnc1)Cc1ccccc1Cl 0.9
COc1ccc(/C=C/CN2CCCC(C(=O)c3cc(F)ccc3F)C2)cc1 (stereo not given) 1
O=c1c2sccc2nc(SCc2cc(=O)n3ccccc3n2)n1-c1ccc(Br)cc1 0.9
O=C1CS(=O)CN1c1ccc(Oc2ccccc2)cc1 (stereo not given) 1
CC(=C/c1ccccc1)/C=N/NC(=O)c1cc(C)oc1C 0.9
CN1C(=O)C(CC(=O)Nc2ccccc2)S/C1=N/c1nccs1 (stereo not given) 1
CC(/C=C/C1(O)C(C)CC(=O)CC1(C)C)OC1OC(CO)C(O)C(O)C1O (stereo not given) 0.9
CCN(C(=O)COC(=O)c1ccc(COc2ccc3c(C)cc(=O)oc3c2)cc1)C1CCS(=O)(=O)C1 (stereo not given) 1
CCOC(=O)c1cc2c(=O)n3ccccc3nc2n(CC(C)C)c1=NC(=O)c1c(-c2c(F)cccc2Cl)noc1C 1
CCOc1ccc2nc(NCCNC(=O)C(C)(C)C)c(C)cc2c1 1
Cc1cccc(N(C(=O)Cc2cccs2)C(C(=O)NCc2ccco2)c2ccncc2)c1 (stereo not given) 0.9
COc1ccc(Cl)cc1NC(=O)NC(C)C(C)(C)C (stereo not given) 0.9
CC(C)CCN1CCN(Cc2cn[nH]c2C2CCCCC2)CC1CCO (stereo not given) 1
Cc1cccc(NC(=O)/C=C/c2ccc3c(c2)OCO3)n1 0.9
CC1=CC(=C(C#N)c2nc3ccccc3s2)C=C(C)N1c1ccc(F)cc1F 0.7
COc1cccc(/C=C/C(=O)Nc2ccc3c(c2)OCCO3)c1 1.1
Cc1c(NC(=S)NCc2ccc(F)cc2)cccc1[N+](=O)[O-] 0.8
Cc1ccc(-c2nn(-c3ccccc3)cc2/C=C/C(=O)Nc2cccc(S(N)(=O)=O)c2)cc1 0.9
COc1ccc(NC(=S)N2CCCC(CO)C2)c(OC)c1 (stereo not given) 1
COC(=O)c1c(C(=O)OC)c(-c2cccc(C)c2)n2c1CS(=O)C2 (stereo not given) 0.9
CCOC(=O)C1(O)CC(C)=NN1C(=O)c1cccc(Br)c1 (stereo not given) 1.1
Cc1ccc(-n2cc(CN(C)Cc3nccn3C)c(-c3cccc(C)c3)n2)cc1 0.8
O=C(CCNC(=O)c1ccc([N+](=O)[O-])cc1)Nc1ccccc1N1CCOCC1 1
CCCC(O)(CCC)C(=O)NN(C(=O)CCl)c1cccc(C)c1 1.1
